Laboratory results from the supplement of paper PMC4840960.

System: E18 rat cortical neuron-glia co-culture
Assay: fiber score / MBP score (myelination specific beyond OL differentiation) (ratio); higher = more myelination-specific MBP alignment
Details: 1 µM; treatment time: 8 days (DIV5-DIV13)
Summary of the method: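 Primary E18 rat cortical co-cultures (papain-dissociated, 20,000 cells/well on poly-d-lysine/laminin 96-well plates) received library compounds at 1 or 5 µM in myelination medium from DIV5 to DIV13. Cells were fixed in 4 % paraformaldehyde and immunostained for MBP and Olig2 with DAPI, and four 10X fields per well in duplicate wells were analysed. The read-out is fiber score (continuous MBP fiber length per Olig2+ nucleus) divided by MBP score (thresholded MBP area × intensity per Olig2+ nucleus).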

In order of falling “fiber score / MBP score” value:
1. Nc1nc(N)c2nc(-c3ccccc3)c(N)nc2n1 [Triamterene]  1.39
2. C[C@](N)(Cc1ccc(O)c(O)c1)C(=O)O [Methyldopa]  1.28
3. OCCN(CCO)c1nc(N2CCCCC2)c2nc(N(CCO)CCO)nc(N3CCCCC3)c2n1 [Dipyridamole]  1.01
4. CN(C)[C@@H]1C(O)=C(C(N)=O)C(=O)[C@@]2(O)C(O)=C3C(=O)c4c(O)cccc4[C@@](C)(O)[C@H]3[C@H](O)[C@@H]12 [Oxytetracycline]  0.993
5. CC1=C(C(=O)O)N2C(=O)[C@@H](NC(=O)[C@H](N)c3ccccc3)[C@H]2SC1 [Cephalexin]  0.963
6. CCC1=C[C@@H]2CN(C1)Cc1c([nH]c3ccccc13)[C@@](C(=O)OC)(c1cc3c(cc1OC)N(C)[C@H]1[C@@](O)(C(=O)OC)[C@H](OC(C)=O)[C@]4(CC)C=CCN5CC[C@]31[C@@H]54)C2 [Vinorelbine]  0.944
7. Oc1ccc(C2CNCCc3c2cc(O)c(O)c3Cl)cc1 (centres undefined) [Fenoldopam]  0.941
8. CC(Oc1c(Cl)cccc1Cl)C1=NCCN1 (centres undefined) [lofexidine]  0.929
9. Cc1nc2ccccn2c(=O)c1CCN1CCC(C(=O)c2ccc(F)cc2)CC1 [Pirenperone]  0.876
10. CCCNCC(O)COc1ccccc1C(=O)CCc1ccccc1 (centres undefined) [Propafenone]  0.873
11. CCCC1O[C@@H]2C[C@H]3[C@@H]4CCC5=CC(=O)C=C[C@]5(C)[C@H]4[C@@H](O)C[C@]3(C)[C@]2(C(=O)CO)O1 (some centres undefined) [Budesonide]  0.86
12. S=c1[nH]cnc2nc[nH]c12 [Mercaptopurine]  0.858
13. CC(=O)OCC(=O)[C@@]1(O)CC[C@H]2[C@@H]3CCC4=CC(=O)C=C[C@]4(C)[C@H]3[C@@H](O)C[C@@]21C [Prednisolone acetate]  0.826
14. O=c1n(CCCN2CCN(c3cccc(Cl)c3)CC2)nc2ccccn12 [Trazodone]  0.819
15. CC(C)(C#N)c1cc(Cn2cncn2)cc(C(C)(C)C#N)c1 [Anastrozole]  0.803
16. CC(C)(C(=O)O)c1ccc(C(O)CCCN2CCC(C(O)(c3ccccc3)c3ccccc3)CC2)cc1 (centres undefined) [Fexofenadine]  0.774
17. O=S(=O)(O)CCS [Mesna]  0.768
18. CCOC(=O)[C@H](CCc1ccccc1)N[C@H]1CCc2ccccc2N(CC(=O)O)C1=O [Benazepril]  0.766
19. N=C(N)N [Guanidine]  0.765
20. Cc1[nH]c(=O)c(C#N)cc1-c1ccncc1 [Milrinone]  0.762
21. COc1ccccc1OCCNCC(O)COc1cccc2[nH]c3ccccc3c12 (centres undefined) [Carvedilol]  0.762
22. C[C@@H]1O[C@@H](OC[C@H]2O[C@@H](Oc3c(-c4ccc(O)c(O)c4)oc4cc(O)cc(O)c4c3=O)[C@H](O)[C@@H](O)[C@@H]2O)[C@H](O)[C@H](O)[C@H]1O [Rutin]  0.757
23. CCC[C@@H]1C[C@@H](C(=O)N[C@@H]([C@H]2O[C@H](SC)[C@H](O)[C@@H](O)[C@H]2O)[C@@H](C)O)N(C)C1 [Lincomycin]  0.754
24. NC(=O)N1c2ccccc2C=Cc2ccccc21 [Carbamazepine]  0.735
25. C#C[C@]1(O)CC[C@H]2[C@@H]3CCc4cc(OC)ccc4[C@H]3CC[C@@]21C [Mestranol]  0.724
26. Nc1nnc(-c2cccc(Cl)c2Cl)c(N)n1 [Lamotrigine]  0.703
27. C[C@@H](c1ncncc1F)[C@](O)(Cn1cncn1)c1ccc(F)cc1F [Voriconazole]  0.693
28. CC(=O)[C@H]1CC[C@H]2[C@@H]3CCC4=CC(=O)CC[C@]4(C)[C@H]3CC[C@]12C [Progesterone]  0.688
29. CC1(C)O[C@@H]2[C@@H](CO[C@@]3(COS(N)(=O)=O)OC(C)(C)O[C@@H]23)O1 [Topiramate]  0.669
30. C[C@H]1[C@H](OC(=O)CCC(=O)O)O[C@@H]2O[C@@]3(C)CC[C@H]4[C@H](C)CC[C@@H]1[C@@]24OO3 [Artesunate]  0.652
31. COC(=O)C1=C(C)NC(C)=C(C(=O)OC(C)C)C1c1cccc2nonc12 (centres undefined) [Isradipine]  0.618
32. Cn1c(NCCN(CCO)CCCc2ccc([N+](=O)[O-])cc2)cc(=O)n(C)c1=O [Nifekalant]  0.616
33. Nc1ccc2cn[nH]c2c1 [6-Aminoindazole]  0.529
34. O=C1[C@H]2CCCC[C@H]2C(=O)N1CCCCN1CCN(c2nsc3ccccc23)CC1 [Perospirone]  0.291
